According to PubChem BioAssay (NCATS):
Inconclusive results are not listed. Calls of active or inactive are those of the source. Calls come from the whole dose curve; as a rule, active = well fitted curve in the direction sought with a large enough effect; inconclusive = small, poorly fitted or top-dose-only effect, or another doubt; inactive = no such curve, though single readings can be large; an effect the other way counts as inactive or inconclusive.

Key:
[1] = qHTS for Inhibitors of Plasmodium falciparum (DD2) proliferation (AID 504314);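 note: parasite DNA measured by SYBR Green fluorescence after red cell lysis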
Outline: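 SYBR Green growth assay: 72 h compound exposure of infected red cells (2.5% hematocrit, 0.3% parasitemia), then lysis and overnight dye staining, fluorescence 485/535 nm. Values scaled between DMSO and 0.29 uM artemisinin controls.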

[2] = qHTS for Inhibitors of Plasmodium falciparum (GB4) proliferation (AID 504315); note: nearly all actives have a fitted effect of over 50% in size
Outline: (§1)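 Parasite growth measured as SYBR Green DNA fluorescence (ex 485, em 535 nm) after overnight lysis following 72 h culture at 37 °C, 0.3% parasitemia, 2.5% hematocrit. Values normalized against DMSO and 0.29 uM artemisinin controls, with plate-stack correction.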

[3] = qHTS for Inhibitors of Plasmodium falciparum (7G8) proliferation (AID 504316); note: series mostly up to about 6.7 µM; nearly all actives have a fitted effect of over 65% in size
Outline: as §1

[4] = qHTS for Inhibitors of Plasmodium falciparum (HB3) proliferation (AID 504318); note: nearly all actives have a fitted effect of over 60% in size
Outline: as §1

[5] = qHTS for Inhibitors of Plasmodium falciparum (CP250) proliferation (AID 504320)
Outline: as §1

Measured: Potency

COC(=O)C1=C(C)N(CC2CC2)C(=O)N[C@H]1c1ccccc1
inactive: [1] | [2] | [3] | [4] | [5]

COC(=O)C1=C(C)N(Cc2ccccc2)C(=O)N[C@H]1c1ccc(Br)cc1
inactive: [1] | [2] | [3] | [4] | [5]

COC(=O)C1=C(C(=O)OC)[C@@H]2N(C)c3ccccc3[C@@]23C[C@@H](C(=O)OC)N=C3N1
inactive: [1] | [2] | [3] | [4] | [5]

COC(=O)[C@@H]1[C@H](CCc2ccccc2)NC(=O)N(Cc2ccccc2)[C@H]1C
inactive: [1] | [2] | [3] | [4] | [5]

C[C@H]1Cc2c(-c3ccccc3)nc3c(c2CO1)CN(S(=O)(=O)c1ccc(C#N)cc1)CC3
inactive: [1] | [2] | [3] | [4] | [5]

CCCCC1=CC2=C(c3ccco3)C(=O)C(C)(OC(=O)c3ccc(OC)cc3)C(=O)C2=CN1c1ccccc1 (stereo not given)
inactive: [1] | [2] | [3] | [4] | [5]

COC(=O)CCC(=O)OC1(C)C(=O)C=C2C=C(C3CC3)N(Cc3ccccc3)C=C2C1=O (stereo not given)
inactive: [1] | [2] | [3] | [4] | [5]

COC(=O)N[C@H](C(C(=O)OC)=C(C)NCc1ccccc1)c1cccc(F)c1
inactive: [1] | [2] | [3] | [4] | [5]

CCOC(=O)CN1C(=O)N[C@@H](c2ccco2)C(C(C)=O)=C1C
inactive: [1] | [2] | [3] | [4] | [5]

COC(=O)CCCC1=CC2=C(c3ccccc3)C(=O)C(C)(OC(=O)C3CCCC3)C(=O)C2=CN1C(CO)CO (stereo not given)
inactive: [1] | [2] | [3] | [4] | [5]

CC1(OC(=O)c2ccc(Cl)nc2)C(=O)C=C2C=C(C3CC3)OC=C2C1=O (stereo not given)
inactive: [1] | [2] | [3] | [4] | [5]

CC1(OC(=O)CCc2ccccc2)C(=O)C=C2C=C(c3ccc(C#N)cc3)N(C3CCCCC3)C=C2C1=O (stereo not given)
inactive: [1] | [2] | [3] | [4] | [5]

COC(=O)C1=C(C)N(Cc2ccccc2)C(=O)NC1c1ccco1 (stereo not given)
inactive: [1] | [2] | [3] | [4] | [5]

C=CCN1C=C2C(=O)C(C)(OC(=O)C3CCCC3)C(=O)C(c3ccccc3)=C2C=C1CCCC(=O)OC (stereo not given)
inactive: [1] | [2] | [3] | [4] | [5]

COCCN1C(=O)N[C@@H](c2ccccc2)[C@@H](C(=O)OC)[C@H]1C
inactive: [1] | [2] | [3] | [4] | [5]

CCCCC1=CC2=CC(=O)C(C)(OC(=O)CC)C(=O)C2=CN1c1cccc(C#N)c1 (stereo not given)
inactive: [1] | [2] | [3] | [4] | [5]

CC1(OC(=O)c2ccc(Cl)nc2)C(=O)C=c2cc(-c3ccsc3)ncc2=C1OC(=O)C1CCCC1 (stereo not given)
inactive: [1] | [2] | [3] | [4] | [5]

COC(=O)C1=C(C(=O)OC)[C@@H]2N(C)c3ccccc3[C@@]23C[C@@H](C(=O)OC)N(C(=O)C2CCC2)C3=N1
inactive: [1] | [2] | [3] | [4] | [5]

COC(=O)C1=C(C(=O)OC)[C@@H]2N(C)c3ccccc3[C@@]23C[C@@H](CO)N=C3N1
inactive: [1] | [2] | [3] | [4] | [5]

CCN1C(=O)N[C@@H](CCc2ccccc2)C(C(C)=O)=C1C
inactive: [1] | [2] | [3] | [4] | [5]

COC(=O)C1=C(C(=O)OC)[C@@H]2N(C)c3ccccc3[C@@]23C[C@@H](CO)N(C(=O)c2ccco2)C3=N1
inactive: [1] | [2] | [3] | [4] | [5]

COC(=O)CCC(=O)OC1(C)C(=O)C2=CN(C3CC3)C(c3ccc(OC)cc3)=CC2=C(Br)C1=O (stereo not given)
inactive: [1] | [2] | [3] | [4] | [5]
